Test [1] is described as follows: inhibitors of TNFa-induced NFkB p65 translocation, primary screen, imaging, HUVEC, MLSMR starter and 10KST1 sets (AID 438;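 active = inhibition above 20% together with a positive visual image hit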;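 note: compound added about 3h40 before a 20 min TNFalpha stimulation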;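 for inhibition: signal is the nuclear over cytoplasmic p65 intensity ratio per well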). The conditions noted are these: HUVEC TNFa-induced p65 nuclear translocation; cell count: measured here: nuclei count (cytotoxicity indicator), at 2.08 µM; inhibition: at 2 µM, stronger effect = higher value, 0% TNFa-plus-vehicle, 100% no-TNFa wells.
A short description of test [2]: reduction of polyQ htt aggregates in cells – imaging, exon1htt(103Q)mCFP cells, high-content imaging, primary screen (AID 483;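 active = visual image review flags a hit and inhibition of aggregation exceeds 20%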;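 note: compound exposure lasted 3 days before fixation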;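 for nuclei count: percent of the per-plate median nuclei count of sample wells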). The conditions noted are these: exon1htt(103Q)mCFP cell line, aggregate imaging, at 2 µM; inhibition of aggregation: stronger effect = higher value; nuclei count: measured here: cell count, toxicity.
The nature of test [3]: endothelial E-selectin expression blockers – imaging, HUVEC, immunofluorescence, MLSMR starter and 10KST1 sets, primary screen (AID 487;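 active = visually confirmed hit in the image check and inhibition above 20%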;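 for inhibition: signal is fraction of cell area covered by stained E-selectin grains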;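 for nuclei count: 100% = median nuclei count of all wells on the same plate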). As to conditions: HUVEC TNFalpha-induced E-selectin immunofluorescence imaging, at 2 µM; inhibition: stronger effect = higher value; nuclei count: measured here: cell number, toxicity.
Test [4] is described as follows: Primary imaging screen for DUSP6 inhibitors that restore phospho-Erk in transfected HeLa cells, chemical complementation (AID 609;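 active = compounds giving at least 50% inhibition in the cell-based MKP-3 phosphatase rescue imaging test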;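 for inhibition: phospho-Erk level distribution per well compared with pooled transfected vehicle control wells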). As to conditions: HeLa MKP-3 transfected, phospho-Erk imaging KS statistic, at 10 µM, cells stimulated with TPA for 15 min.
For test [5], the target named is Dual specificity protein phosphatase 6 (Homo sapiens) (UniProt Q16828). Described as above. As to conditions: HeLa MKP-3 transfected, phospho-Erk imaging KS statistic; at 10 µM; stronger effect = higher value; cells stimulated with TPA for 15 min.
Sequence of Dual specificity protein phosphatase 6 (Homo sapiens) (Q16828 whole entry, looked up): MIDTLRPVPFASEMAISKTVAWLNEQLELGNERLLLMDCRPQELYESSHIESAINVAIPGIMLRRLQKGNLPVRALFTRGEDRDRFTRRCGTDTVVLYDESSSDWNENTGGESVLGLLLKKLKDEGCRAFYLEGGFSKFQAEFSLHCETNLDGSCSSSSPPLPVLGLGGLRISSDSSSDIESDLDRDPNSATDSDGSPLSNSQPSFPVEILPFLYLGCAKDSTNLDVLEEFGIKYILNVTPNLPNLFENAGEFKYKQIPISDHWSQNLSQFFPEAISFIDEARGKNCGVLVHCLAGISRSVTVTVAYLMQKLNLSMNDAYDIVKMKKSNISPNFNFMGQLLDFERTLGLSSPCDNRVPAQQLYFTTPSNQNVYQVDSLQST
The target of test [6] is Voltage-gated potassium channel subunit beta-2 (Rattus norvegicus) (UniProt P62483). Kind of test: inhibitors of rat Kvbeta2 reductase activity – biochemical, NADPH fluorescence, primary screen (AID 622;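 active = fluorescence slope higher than the sample average by over 3 SD, cut at about -0.22 in these data, passing the limit was not always enough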;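 note: slope of raw intensity against log time taken from 70 to 1610 s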). As to conditions: recombinant KvBeta, 4-cyanobenzaldehyde reduction, at 10 µM, stronger effect = higher value.
Sequence of Voltage-gated potassium channel subunit beta-2 (Rattus norvegicus) (P62483 whole entry, looked up): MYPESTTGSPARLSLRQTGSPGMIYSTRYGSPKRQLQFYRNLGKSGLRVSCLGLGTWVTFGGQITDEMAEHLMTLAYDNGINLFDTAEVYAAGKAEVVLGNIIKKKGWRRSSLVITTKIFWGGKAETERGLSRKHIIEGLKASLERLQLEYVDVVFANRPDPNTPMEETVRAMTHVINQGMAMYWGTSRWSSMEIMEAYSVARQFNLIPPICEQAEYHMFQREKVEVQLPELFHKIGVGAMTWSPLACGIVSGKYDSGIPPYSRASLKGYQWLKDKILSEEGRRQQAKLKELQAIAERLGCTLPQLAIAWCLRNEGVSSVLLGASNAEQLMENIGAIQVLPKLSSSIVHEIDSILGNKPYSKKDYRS
For test [7] the target is unchanged. Kind of test: enhancers of rat Kvbeta2 NADPH turnover – biochemical, NADPH fluorescence, primary screen (AID 623;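 active = NADPH fluorescence slope more negative than the mean of all samples by about 3 SD, 99.7% confidence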;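 note: fluorescence intensity change per second fitted from 20 to 320 s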). The conditions noted are these: Recombinant KvBeta, NADPH fluorescence decrease slope, 10 min; at 10 µM; stronger effect = lower value.
The target in test [8] is Alpha-2C adrenergic receptor (Homo sapiens) (UniProt P18825). Kind of test: compounds altering alpha2C-coupled GIRK flux – cell-based, HEK293 alpha2C/GIRK1/2, thallium flux, primary screen (AID 624;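 active = fluorescence slope after compound addition differing from the mean of all screened samples at 99.7% confidence, in either direction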;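 note: slope of fluorescence ratio to pre-addition baseline per second over 15 to 24 s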). The conditions noted are these: thallium flux BTC fluorescence, at 10 µM, actives lie on both sides.
Sequence of Alpha-2C adrenergic receptor (Homo sapiens) (P18825 whole entry, looked up): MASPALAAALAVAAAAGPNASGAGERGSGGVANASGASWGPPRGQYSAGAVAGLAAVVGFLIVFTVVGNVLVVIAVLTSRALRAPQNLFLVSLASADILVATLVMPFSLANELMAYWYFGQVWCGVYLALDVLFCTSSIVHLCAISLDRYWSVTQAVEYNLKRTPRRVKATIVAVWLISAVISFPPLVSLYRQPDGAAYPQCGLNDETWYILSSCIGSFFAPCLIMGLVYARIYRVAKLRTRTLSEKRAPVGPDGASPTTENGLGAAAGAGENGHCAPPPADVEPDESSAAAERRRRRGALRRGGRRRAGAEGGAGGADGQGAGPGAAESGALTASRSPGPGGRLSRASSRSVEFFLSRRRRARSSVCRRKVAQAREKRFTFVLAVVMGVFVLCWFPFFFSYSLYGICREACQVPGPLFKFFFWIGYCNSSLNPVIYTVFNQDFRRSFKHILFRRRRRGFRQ
In test [9] the target is Muscarinic acetylcholine receptor M4 (Homo sapiens) (UniProt P08173). The test is described as follows: M4-linked GIRK flux change, two-sided – cell-based, HEK293 M4/GIRK, thallium flux, BTC-AM, M4 allosteric agonist project, primary screen (AID 625;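 active = fluorescence slope after compound addition differing from the mean of all tested samples at 99.7% confidence, mostly higher but some lower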;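 note: thallium influx through GIRK channels coupled to M4 in HEK293 cells with BTC-AM dye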). The conditions noted are these: at 10 µM, actives lie on both sides.
Sequence of Muscarinic acetylcholine receptor M4 (Homo sapiens) (P08173 whole entry, looked up): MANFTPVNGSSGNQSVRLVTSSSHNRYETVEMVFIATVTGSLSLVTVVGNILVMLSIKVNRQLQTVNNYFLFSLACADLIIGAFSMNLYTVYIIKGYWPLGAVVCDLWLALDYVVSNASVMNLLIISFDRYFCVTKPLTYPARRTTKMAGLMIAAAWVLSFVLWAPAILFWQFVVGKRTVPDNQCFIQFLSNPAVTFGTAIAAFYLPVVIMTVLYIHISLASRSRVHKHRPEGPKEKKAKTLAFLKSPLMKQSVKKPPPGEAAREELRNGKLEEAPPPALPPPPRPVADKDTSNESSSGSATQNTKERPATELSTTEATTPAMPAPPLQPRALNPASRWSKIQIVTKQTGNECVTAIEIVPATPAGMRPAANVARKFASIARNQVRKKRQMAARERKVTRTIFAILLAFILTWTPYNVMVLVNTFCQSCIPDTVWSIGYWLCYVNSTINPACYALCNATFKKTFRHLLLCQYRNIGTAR
Test [10] is described as follows: inhibitors of larval lipid processing in zebrafish, primary screen, whole organism, PED6 fluorescence, gall bladder and intestine (AID 686;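 active = a full or partial loss of lipid-probe fluorescence in the fish gall bladder, intestine or both, judged by eye; inactive = no fluorescence loss, or compound toxic to the fish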;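 note: larvae 5 to 7 days old with five fish per well; signal comes from phospholipase A2 cleavage of quenched PED6 carried via bile; overnight exposure to compound and PED6 before scoring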). As to conditions: Zebrafish larvae PED6 lipid processing, fluorescence scoring; screened at 20 µM (by protocol).
Test [11] in a line: loss of swimming-algae plug formation – whole organism, Chlamydomonas reinhardtii, WT vs cilia-less mutant, absorbance, 96-well, primary screen (AID 463189;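 active = inhibition at or above 50% relative to wild type and mutant plate controls; inactive = inhibition below 50%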;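 note: 0% = wild type cc124 cells in DMSO and 100% = ciliumless bld1 mutant cells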). The conditions noted are these: Chlamydomonas reinhardtii gravitaxis, OD600 absorbance, 2 days; at 10 µM; stronger effect = higher value.
A short description of test [12]: blockers of RIG-like receptor reporter activation – cell-based, Sendai virus stimulus, luciferase, 10K MLSCN set, TLR/RLR signaling modifier project, primary screen (AID 602276;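 active = inhibition at or above 50% at 10 µM; inactive = inhibition below 50%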;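 note: firefly luciferase from ISG56 promoter only with Renilla not read in this screen; 0% = Sendai virus plus DMSO and 100% = medium plus DMSO without virus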). The conditions noted are these: HEK293 RL24 IRF3 luciferase reporter, at 10 µM, stronger effect = higher value. (A reporter such as luciferase makes a cellular process visible.)
The nature of test [13]: TLR3 IRF3 reporter activation blockers – cell-based, poly I:C stimulus, luciferase, 10K MLSCN set, primary screen (AID 602277). The conditions noted are these: HEK293-TLR3 RL24 IRF3 luciferase reporter, at 10 µM, stronger effect = higher value.
Where [14] appears, read: measured here: cell density z-score.
Setting [15] is: measured here: nuclear c-Myc green intensity z-score.
[16] abbreviates: measured here: nuclear pErk red intensity z-score, stronger effect = higher value.

5 molecules from PubChem BioAssay can be followed below.

The source made the active and inactive calls.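 Rule for the calls, unless noted: active = inhibition of the reporter signal at or above 50%; inactive = inhibition below 50%.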

Usually inhibition stands for the relative decrease from the control value, in per cent. `CN1C(=O)c2c(sc3c2CCCC3)NC1c1ccccc1O` (stereo not given): the cell count in test [1] turned out to be 432. The inhibition in test [1] was -5.1% (inactive); in test [3] it was -128% (inactive); in test [5], -2.59% (inactive); in test [11] it was 15.4% (inactive); in test [12] it was -8.68% (inactive); in test [13], -24.4% (inactive). The inhibition of aggregation in test [2] is -1.6% (inactive). Moreover, the nuclei count in test [2] came out at 97.6%; in test [3] it was 136%. Also, the z-score in test [4] (setting [14]) was 1.59; in [4] (setting [15]) it was -1.82; in test [4] (setting [16]), 0.821. Moreover, the fluorescence slope in test [6] was -0.47 (inactive); in test [9], 0.00402 (inactive). Besides, the NADPH fluorescence slope in [7] was -0.000117 (inactive). For the same molecule, the slope in test [8] is 0.00476 (inactive). The molecule was classed as inactive in [10].

For the molecule `Cc1c(C2Nc3ccccc3NC3=C2C(=O)CC(C)(C)C3)cnn1C` (stereo not given), the cell count in test [1] is 678. Further, the inhibition was 34.8% (active) in test [1]; -16.2% (inactive) in [3]; 14.7% (inactive) in test [5]; 14.4% (inactive) in [11]; 35.1% (inactive) in test [12]; 99.4% (active) in test [13]. For the same molecule, the inhibition of aggregation in [2] was -2% (inactive). Moreover, the results for the nuclei count in test [2] and in test [3] were 115% and 101%, respectively. In addition, the z-score in test [4] (setting [14]) is 0.508; in test [4] (setting [15]), -0.847; in test [4] (setting [16]) it was -0.607. Also, the fluorescence slope in [6] is -0.548 (inactive); in test [9], 0.00628 (inactive). Further, the NADPH fluorescence slope in [7] was -2.1e-05 (inactive). For the same molecule, the slope in test [8] is 0.00605 (inactive). In addition, in test [10], the call was inactive.

Take `CCCCOc1ccc(C(=O)Nc2ccc(N3CCN(C(C)=O)CC3)cc2)cc1`: the cell count in [1] came to 490. For the same molecule, the inhibition in test [1] was -7.3% (inactive); in test [3], -28.4% (inactive); in [5], 5.95% (inactive); in [11], 3.64% (inactive); in test [12], 6.98% (inactive); in test [13] it was 2.99% (inactive). The inhibition of aggregation in test [2] was 0.5% (inactive). Also, the nuclei count in test [2] was 104%; in test [3], 141%. The z-score in [4] (setting [14]) is 1.4; in test [4] (setting [15]) it was -2.16; in test [4] (setting [16]), 0.274. The fluorescence slope in test [6] was -0.265 (inactive); in test [9], 0.00551 (inactive). In [7], the NADPH fluorescence slope is 1.1e-05 (inactive). The slope in test [8] was 0.00636 (inactive). Further, the call in test [10] was inactive.

As to `Cc1cc(C)n(Cc2cc(C)c(Cn3nc(C)cc3C)cc2C)n1`, the cell count in [1] was 622. Moreover, the inhibition in test [1] is 0.2% (inactive); in test [3], -44.5% (inactive); in test [5] it was 1.63% (inactive); in test [11], -0.144% (inactive); in [12], 8.11% (inactive); in test [13] it was 0.814% (inactive). Further, in test [2], the inhibition of aggregation was 15.4% (inactive). Besides, the nuclei count in [2] came to 102%; in test [3], 137%. Besides, the z-score in test [4] (setting [14]) came out at 0.927; in [4] (setting [15]) it was 1.3; in test [4] (setting [16]), 1.6. The fluorescence slope in test [6] is -0.434 (inactive); in [9], 0.00602 (inactive). Further, the NADPH fluorescence slope in [7] was -0.000128 (inactive). Further, the slope in test [8] was 0.00432 (inactive). For the same molecule, the molecule was called inactive in [10].

Turning to `C=CCSc1nnc2n(CCc3ccccc3)c(=O)c3c4c(sc3n12)COC(C)(C)C4`, the cell count in test [1] amounted to 492. Besides, the inhibition was -1.7% (inactive) in [1]; -100% (inactive) in test [3]; 9.91% (inactive) in [5]; 28.7% (inactive) in test [11]; 0.226% (inactive) in [12]; -17.3% (inactive) in test [13]. Also, the inhibition of aggregation in test [2] was 3.5% (inactive). The values for the nuclei count in [2] and in test [3] were 115% and 135%, respectively. In addition, the figures for the z-score in test [4] (setting [14]), in [4] (setting [15]) and in test [4] (setting [16]) were 1.51, -1.62 and -0.504, respectively. The results for the fluorescence slope in [6] and in [9] were -0.35 (inactive) and 0.0058 (inactive), respectively. In test [7], the NADPH fluorescence slope is -1.2e-05 (inactive). Moreover, the slope in test [8] was 0.00563 (inactive). In test [10], the molecule was classed as inactive.
